HSF1 inh: HSF1 inhibition; NIH3T3-HGL HSE-luciferase, MG132-induced, luminescence 8 h; active compounds read low; hit rate 0.77% among 300,000; activity change, negative = inhibition, % at 7.5 µM (by protocol); AID 2098;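 active = more than half of replicate wells show activity change below -50%, luminescence cut by over half; inconclusive = some wells, but at most half, below -50%; inactive = no replicate well below -50%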;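 note: luciferase reports HSF-1 transcriptional activity via heat shock element; 0% = median of DMSO wells and -100% = zero luminescence signal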
HSF-1 act: increases HSF-1 driven luciferase reporter signal; activation, % at 9 µM; NIH3T3-HGL HSF-1 luciferase reporter, MG132, 8 h; 100% = twice DMSO control signal; hit rate 1.7% among 300,000;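 active = mean replicate activation of at least 50% with a set share of replicates each reaching 50%; inconclusive = only one of those two conditions met; inactive = mean below 50% and too few replicates reaching it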;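 note: 0% = median of the neutral control wells and 100% = twice that signal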
Wnt act: activates Wnt/beta-catenin signaling in a reporter cell assay. activation, % at 9.35 µM. hit rate 1.2% among 300,000. activator, plate reader. AID 743398; in the data active = activation above about 30%, passing the limit was not always enough; inconclusive = no clear call, values can overlap the other calls;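 note: 0% = neutral control wells and 100% = positive control wells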
esBAF inh: inhibitors of esBAF chromatin remodeling in mouse ES cells. Bmi1-luciferase knock-in reporter, 24 h; 100% = twice the neutral-well signal. reporter increase, % at 12.5 µM. hit rate 2% among 350,000. AID 602393; in the data active = activation above about 40%; inconclusive = no clear call, values can overlap the other calls;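 note: 0% = median of the plate's neutral control wells and 100% = double that signal; a rise in the Bmi1 reporter signal indicates esBAF inhibition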
MITF act: activators of MITF-driven TRPM1 promoter activity in SK-MEL-5 cells. SK-MEL-5 TRPM1-promoter luciferase, 24 h; % of positive control, neutral wells = 0. activation, % at 12.5 µM. hit rate 0.75% among 300,000;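 active = mean activation of at least 80% with every replicate also reaching 80%; inconclusive = mean reaches 80% but some replicate falls short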;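 note: 0% = neutral control wells and 100% = parthenolide positive control wells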
The depositor's hits bear a star. An excerpt weighted towards active compounds, which were near 3.8% of everything screened.

Results for Cc1ccc(SCC(=O)Nc2ccc(-c3nc4ccccc4[nH]3)cc2)cc1 ?
HSF1 inh: 12; HSF-1 act: 22; Wnt act: -2; esBAF inh: 61*; MITF act: -6

Results for C[C@@H]1CN([C@@H](C)CO)C(=O)c2cc(NC(=O)Nc3ccccc3)ccc2O[C@@H](C)CCCCO[C@H]1CN(C)C(=O)c1ccccc1 ?
esBAF inh: -3

What do the screens show for `COc1ccc(OCc2nc3ccccc3[nH]2)cc1`?
HSF1 inh: 26; HSF-1 act: 32; esBAF inh: 21; MITF act: 72

Results for Cc1nn(-c2ccc(C(=O)O)cc2)c(N)c1-c1ccccc1 ?
HSF1 inh: -22; HSF-1 act: -24; Wnt act: 20; esBAF inh: 61*; MITF act: 59

Results for CCCN(C)C[C@H]1Oc2cc(C#Cc3cccc(F)c3)ccc2S(=O)(=O)N([C@H](C)CO)C[C@@H]1C ?
esBAF inh: 0

Results for Clc1ccc(-c2nc3ccccn3c2CN2CCCCC2)cc1 ?
HSF1 inh: 24; HSF-1 act: 52*; Wnt act: -4; esBAF inh: -5; MITF act: 3

How did CCOCCCN(C(=O)c1snc(C(N)=O)c1N)C(C(=O)NCCC(C)C)c1ccc(F)cc1 (configuration not stated) do in these assays?
HSF1 inh: 26; HSF-1 act: 53*; Wnt act: -1; esBAF inh: 4

Results for CC(=O)Nc1ccc(C(=O)OCc2ccccc2Br)cc1 ?
HSF1 inh: 13; HSF-1 act: 21; Wnt act: 8; esBAF inh: 19; MITF act: 29

What do the screens show for `O=C(Nc1cccc(C(=O)N2CCCCC2)c1)C1CCCC1`?
Wnt act: -4; esBAF inh: -11; MITF act: -18

How did c1ccc(COc2ccc3nocc3c2)cc1 do in these assays?
HSF1 inh: 24; HSF-1 act: 15; Wnt act: 32*; esBAF inh: 104*; MITF act: 117*

Results for COc1ccc(CN(C)C[C@@H]2OCCCC[C@H](C)Oc3ccc(NC(=O)Nc4ccc(OC)cc4)cc3C(=O)N([C@@H](C)CO)C[C@@H]2C)cc1 ?
esBAF inh: -3

What do the screens show for `C=CCN=C1NN=C(c2ccc3c(c2)OCCO3)CS1`?
HSF1 inh: -56*; HSF-1 act: -63; Wnt act: 0; esBAF inh: -20; MITF act: -68

How did COc1ccc(C(=O)N2CCN(c3ccc(C(C)=O)cc3)CC2)cc1S(=O)(=O)N1CCCC1 do in these assays?
Wnt act: 7; esBAF inh: 48*; MITF act: -1

What do the screens show for `COc1ccc(C(CNC(=O)c2ccc(C)o2)N2CCOCC2)cc1` (configuration not stated)?
HSF1 inh: 1; HSF-1 act: -8; Wnt act: -4; esBAF inh: 1; MITF act: -5

What do the screens show for `Oc1ccccc1/C=N/NC(=S)NC1CC2C=CC1C2` (configuration not stated)?
HSF1 inh: 10; HSF-1 act: 28; Wnt act: 4; esBAF inh: 36

Results for CCOc1ccc(-c2nc(C#N)c(NC3CC3)o2)cc1 ?
HSF1 inh: -12; HSF-1 act: -4; esBAF inh: inconclusive

Results for Cc1ccsc1C(=O)N/N=C/C=C/c1ccccc1[N+](=O)[O-] ?
HSF1 inh: 22; HSF-1 act: 27; esBAF inh: 45*; MITF act: 44

Results for C[C@H]1CN([C@@H](C)CO)C(=O)c2cc(NS(=O)(=O)c3ccc(Cl)cc3)ccc2O[C@@H]1CN(C)CC1CC1 ?
esBAF inh: -2

What do the screens show for `CN1CCCCc2c1nc1ccccc1c2N` (tested in a mixture with another compound)?
HSF1 inh: -5; HSF-1 act: 7; esBAF inh: 2; MITF act: -10

What do the screens show for `COc1ccc(CC(=O)Nc2ccc3c(c2)OC2(CCCC2)O3)c(OC)c1`?
Wnt act: -3; esBAF inh: 0

How did COc1cc(N2CCCC2)c(OC)cc1/C=C(/C#N)c1ccc(F)cc1 do in these assays?
HSF1 inh: 10; HSF-1 act: -2; Wnt act: 3; esBAF inh: 2; MITF act: -3

How did COc1ccccc1Nc1nc(N)nc(CN2CCCCC2)n1 do in these assays?
HSF1 inh: 5; HSF-1 act: 13; Wnt act: 0; esBAF inh: -2; MITF act: 10

How did O=C(NC(=S)Nc1ncc(Br)cc1Br)c1ccccc1 do in these assays?
HSF1 inh: 36; HSF-1 act: 76*; Wnt act: 12; esBAF inh: 53*; MITF act: 36

How did Cc1noc2ncnc(Sc3ccc(Cl)cc3)c12 do in these assays?
HSF1 inh: 53; HSF-1 act: 72*; esBAF inh: -7; MITF act: -4

How did CC(=O)c1ccc(OCc2ccccc2)c(C)c1O do in these assays?
HSF1 inh: 13; HSF-1 act: 13; Wnt act: 31*; esBAF inh: 69*; MITF act: 77

Results for COCCNC(=O)[C@@H]1[C@@H](CO)[C@@H]2Cn3c(ccc(-c4ccccc4)c3=O)[C@H]1N2C ?
esBAF inh: 2

Results for CCOC(=O)C1=C(C)NC(C)=C(C(=O)OCC)C1/C=C/c1ccccc1OC ?
HSF1 inh: 26; HSF-1 act: 67*; Wnt act: -2; esBAF inh: 5; MITF act: -8

What do the screens show for `COc1ncnc2sc(-c3ccccc3)cc12`?
HSF1 inh: 26; HSF-1 act: 38; esBAF inh: 50*; MITF act: 74

What do the screens show for `CCOc1ccccc1NC(=O)CN1C(=O)C(C)SC(C)C1=O` (configuration not stated)?
HSF1 inh: -11; HSF-1 act: -18; Wnt act: 39*; MITF act: -10

Results for COC(=O)c1sc2nc3c(cc2c1N)CCCC3 ?
HSF1 inh: 5; HSF-1 act: 45; Wnt act: 58*; MITF act: -7

How did O=C(OCC(=O)N1CCc2ccccc21)c1ccccc1 do in these assays?
HSF1 inh: 34; HSF-1 act: 68*; esBAF inh: 16; MITF act: 24

What do the screens show for `CC1CC(C)CN(C(=O)CSc2nnc(-c3ccc(F)cc3)o2)C1` (configuration not stated)?
HSF1 inh: 0; HSF-1 act: 0; Wnt act: -3; esBAF inh: 3; MITF act: 3

Results for CCOC(=O)/C(C#N)=C1/C=CN(c2ccccc2)C=N1 ?
HSF1 inh: 6; HSF-1 act: -5; Wnt act: 5; esBAF inh: 37; MITF act: 59

What do the screens show for `CS(=O)(=O)Nc1ccc2c(c1)[C@@H]1C[C@@H](CC(=O)NCCN3CCCCC3)O[C@H](CO)[C@@H]1O2`?
esBAF inh: -1

Results for COc1ccccc1-c1ccc([C@@H]2[C@@H](CO)N(C(=O)C3CCC3)[C@H]2C#N)cc1 ?
esBAF inh: -2

What do the screens show for `C[C@H](NC(=O)[C@@H]1[C@@H](CO)[C@@H]2Cn3c(ccc(-c4cccnc4)c3=O)[C@H]1N2C)c1ccccc1`?
esBAF inh: 3
